From PubChem BioAssay
The list is not random: actives were taken first. Their share in the collection is about 19%.
TDP1 cell CPT: DT40-hTDP1 cell growth loss with CPT; chicken DT40 Tdp1-/-;hTDP1 cells + 20 nM CPT, ATP luminescence, 48 h; Potency, µM (highest dose often 46.2 µM), inactives show at the top dose activity change, negative = growth inhibition, usual class: inhibitors; 420,000 compounds, 12% hits; also: potency is read from the fitted curve at half-maximal effect; nearly all actives have a fitted effect of over 55% in size
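Cell growth measured by CellTiter-Glo luminescence after a minimum 48 h, 37 C compound exposure with 20 nM CPT in Tdp1-knockout DT40 cells stably expressing hTDP1, seeded 400/well; qHTS titration format.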
HT1080-NT tox: kills 2HG-producing HT-1080-NT fibrosarcoma cells | HT-1080-NT fibrosarcoma viability, CellTiter-Glo ATP luminescence, 48 h | Potency, µM (highest dose often 46.1 µM), for inactives: at the highest dose activity, negative = less viability, hits mostly cytotoxic | 360,000 compounds, 1.6% hits;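 also: NT is the 2HG producing partner of a matched IDH1 knockdown line; potency is read from the fitted curve at half-maximal effect; 0% = DMSO-treated cells and -100% = media-only wells without cells; nearly all actives have a fitted effect of over 55% in size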
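Viability of the 2HG-overproducing fibrosarcoma line after 48 hours of compound exposure at 37 degrees C was determined by luminescence with CellTiter-Glo, and concentration-effect curves were then fitted and categorized.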
ELG1 repair inh: ELG1-dependent DNA repair inhibition; HEK293T ELG1-luciferase reporter, luminescence, 16 h; DNA damage induced by 5-fluorouridine; Potency, µM (series often up to 46.1 µM), for the others: at the top dose activity change, negative = inhibition, hits mostly inhibitors; 330,000 compounds, 2.3% hits; AID 504467; also: potency is read from the fitted curve at half-maximal effect; nearly all actives have a fitted effect of over 55% in size
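DMSO vehicle served as the neutral condition. Each well held 2,000 cells given 5-fluorouridine plus compound; after 16 hr at 37 °C/5% CO2, ONE-Glo was added and luciferase measured 30 min later.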
IL1B secr inh: inflammasome signaling inhibition, IL-1 beta readout; THP-1 LPS/ATP IL-1B secretion, AlphaLISA, 16 h; hits give low values; activity change, % at 57.5 µM; 360,000 compounds, 4.7% hits; AID 743279; in the data active = activity change below about -50%; inconclusive = mostly about -30% to -49%
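THP-1 cells pretreated 1 hr with compounds (up to 57.5 uM final), then stimulated with LPS (250 ng/mL final) plus ATP (1.25 mM final); secreted IL-1B measured by AlphaLISA after 16 hr, decreased signal indicating inhibition.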
HT1080 IDH1KD tx: toxicity to HT-1080 IDH1 knockdown cells (counter line); 360,000 compounds, 2% hits; Potency, µM (highest dose often 46.1 µM), for the others: at the top dose activity, negative = toxicity, hits mostly cytotoxic; HT-1080 IDH1 knockdown viability, ATP luminescence, 48 h;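 also: potency is read from the fitted curve at half-maximal effect; 0% = DMSO wells and -100% = cell-free medium wells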
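Viability of IDH1-knockdown HT-1080 fibrosarcoma cells was assessed by CellTiter-Glo after 48 h at 37 °C with titrated compound; concentration-effect curves were classified by fit quality and response size.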
DT40 TDP1 no CPT: qHTS for Inhibitors of human tyrosyl-DNA phosphodiesterase 1 (TDP1): qHTS in cells in absence of CPT. DT40 Tdp1-/- hTDP1 cells, no CPT, ATP luminescence, 48 h. Potency, µM (highest dose often 46.2 µM), for the others: at the highest dose activity change, negative = growth inhibition, actives largely listed as inhibitors. 420,000 compounds, 15% hits. AID 686978, 2013; also: potency is read from the fitted curve at half-maximal effect; nearly all actives have a fitted effect of over 55% in size
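Stably hTDP1-transfected Tdp1-null chicken DT40 cells were treated with library compounds minus camptothecin and grown for at least 48 hr at 37 °C, after which cellular ATP was quantified by luminescence.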
* hit, by the source's call; u = inconclusive; x = not tested or not shown. Unless noted, calls follow the shape of the dose curve; as a rule, active = well fitted curve in the direction sought with a large enough effect; inconclusive = small, poorly fitted or top-dose-only effect, or another doubt; inactive = no such curve, though single readings can be large; an effect the other way counts as inactive or inconclusive. Unless noted, % is scaled to controls: 0 for no effect and ±100 for the full control effect.

SMILES	TDP1 cell CPT	HT1080-NT tox	ELG1 repair inh	IL1B secr inh	HT1080 IDH1KD tx	DT40 TDP1 no CPT
Cc1ccc(Cl)cc1N1CCN(C(=O)c2ccc(CS(=O)c3ccccc3)o2)CC1 (stereo not given)	2.6µM*	x	x	x	x	5.2µM*
O=C(NNc1ccccn1)C(=O)NNS(=O)(=O)c1ccc(F)cc1	-16%	-12%	21µM*	-11	-27%	u
COc1cccc(C(=O)N2CCC(C(=O)NCc3ccc(C)cc3)CC2)c1	-2%	-3%	-5%	0	12%	u
COc1cccc(NC(=O)C2CCCN(S(=O)(=O)c3cccc4cccnc34)C2)c1 (stereo not given)	u	3%	u	-23	-1%	u
O=C1C(=O)N(C2CCNCC2)CCN1Cc1ccccc1	-25%	x	x	x	x	13%
CCCOc1c(Cl)cc(C(=O)Nc2ccc3c(c2)OCO3)cc1OCC	u	u	u	-56*	10µM*	u
CCOC(=O)c1ccc(N2C(=O)c3[nH]nc(-c4ccc(OC)cc4)c3C2c2cccc(O)c2)cc1 (stereo not given)	18µM*	x	x	x	x	21µM*
Oc1cccc(/C=N/Nc2nn3cnnc3c3ccccc23)c1	-29%	-12%	-20%	7	-11%	-24%
O=C(CCc1ccccc1)NC(c1cccs1)c1cc(Cl)c2cccnc2c1O (stereo not given)	3.7µM*	u	u	109	u	4.1µM*
O=C(Nc1sc2c(c1C(=O)O)CCC2)c1ccccc1	u	-30%	u	16	u	-21%
CCCN1C(=O)C2(c3ccccc31)c1c(oc3ccc(F)cc3c1=O)C(=O)N2CCCOC(C)C (stereo not given)	21µM*	x	x	x	x	u
CC(C)COc1cccc(-c2cc(C(=O)Nc3ccon3)c3ccccc3n2)c1	16µM*	u	u	-22	u	10µM*
COc1ccc(Nc2nnc(-c3ccc(C)cc3)c3ccccc23)cc1C(=O)N1CCCCC1	u	u	u	-74*	u	u
O=C(NNC(=O)c1cc2ccccc2o1)c1ccncc1	-6%	12%	18%	25	16%	9%
Cc1ccc(C)c(S(=O)(=O)N2CCN(C(=O)CCNC(=O)c3ccc(Br)cc3)CC2)c1	23µM*	3%	u	-17	1%	21µM*
CCOC(=O)CSC1=C(C#N)C(c2ccccc2OCC)C(C(=O)OCC)C(=O)N1 (stereo not given)	-5%	6%	0%	-25	2%	-15%
CN(C(=O)CSc1nnc(-c2ccccc2F)o1)c1ccccc1	1%	7%	u	-10	3%	1%
COc1cc(C(=O)NC2CCCC2)c(Br)c(OC)c1OC	-20%	2%	-11%	8	15%	15%
COc1cc(NC(=O)C2(C)CCCN2C)cc(OC)c1OC (stereo not given)	28%	u	x	18	u	20%
CN(C)c1ccc(CC(=O)N2CCCC(c3cc(C(=O)Nc4ccc(F)c(Cl)c4)no3)C2)cc1 (stereo not given)	16µM*	-25%	x	-1	u	23µM*
Cc1ccc(C(=O)c2cn(Cc3ccccc3C)c3nc(C)ccc3c2=O)cc1	21µM*	x	x	x	x	21µM*
Cc1ccc2oc(=O)c3cc(C(=O)N4CCN(c5ccccc5)CC4)sc3c2c1	4%	x	x	x	x	17%
O=C(COc1ncnc2ccccc12)Nc1cccc(S(=O)(=O)N2CCOCC2)c1	6%	14%	u	35	9%	2%
O=C(NNc1nc(=O)c2cccnc2s1)c1ccccc1O	0.0052µM*	-27%	15µM*	118	u	0.016µM*
CCCCc1ccc(NC(=O)c2ccc(NS(C)(=O)=O)cc2)cc1	u	16%	-3%	-6	3%	u
